Measured values: PubChem BioAssay (NCATS)
Inconclusive results are not listed. Where a call stands in place of a potency, no number is given. Calls of active or inactive are those of the source. Calls come from the whole dose curve; as a rule, active = well fitted activation curve with a large enough effect; inconclusive = small, poorly fitted or top-dose-only effect; inactive = flat fitted curve, though single readings scatter.

Assay: Primary redox qHTS assay for identification of artifact compounds. (AID 1845223)
Details: Amplex Red/HRP redox cycling with DTT, fluorescence; series mostly up to 53.8 µM
Outline: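 Amplex Red (25 uM) and HRP (250 mU/mL) in HBSS, with compounds for 15 min, then 250 uM DTT for 30 min, room temperature, dark. Fluorescence 525/598 nm read; normalized to DMSO and 10 uM DA3003; Hill fit.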

SMILES	Potency
C=C1C(=O)O[C@@H]2C[C@]3(C)[C@@H](CCC(C)O)[C@@H]3C[C@H]12 (stereo partly specified)	inactive
C/C=C(/C)C(=O)O[C@H]1C=C(CO)C(=O)[C@H](OC(=O)/C(C)=C/CO)[C@H]1C(C)C	inactive
O=C(NC1CCN(CCCCC2(C(=O)NCC(F)(F)F)c3ccccc3-c3ccccc32)CC1)c1ccccc1-c1ccc(C(F)(F)F)cc1	inactive
CC(C)C[C@@H](C(=O)N[C@@H](Cc1ccc(OCc2ccccc2)cc1)C(=O)NC(C)(C)C)N(C)Cc1ccc(C(C)(C)C)cc1	inactive
COc1cc(-c2cn(C3CCc4c(F)cccc4N(CC(F)(F)F)C3=O)nn2)ccc1-n1cnc(C)c1 (stereo unspecified)	inactive
Cc1c(C(=O)NCc2cccnc2)nn(-c2ccc(Cl)cc2Cl)c1-c1ccc(Cl)cc1	inactive
COc1ccc([C@H](Cc2ccncc2)c2ccccc2)cc1OC1CCCC1	inactive
COc1ccccc1C(=O)Nc1cc2c(cc1N1CCCC1)n(C)c(=O)n2C	inactive
N#Cc1cnc2c(Cl)cc(NCc3cn(CCN4CCCCCC4)nn3)cc2c1Nc1ccc(F)c(Cl)c1	inactive
C=C1C(=O)O[C@@H]2C[C@H](C)[C@@H]3CC(=O)[C@H](O)[C@@]3(C)C[C@H]12	inactive
CC1(C)SCCN(S(=O)(=O)c2ccc(Oc3ccncc3)cc2)[C@H]1C(=O)NO	inactive
CCn1c(=O)c(-c2ccc(-c3cncs3)cc2Cl)cc2cnc(Nc3ccc(N4CCN(C)CC4)cc3)nc21	inactive
Cc1[nH]c2ccc(F)cc2c1-c1nc2c3cccnc3c3ncccc3c2[nH]1	inactive
O=C(NO)c1ccc(CC(=O)N(CCO)c2ccccc2)cc1	inactive
C#CCNCc1cc2cc(OCc3ccccc3)ccc2[nH]1	inactive
Cc1[nH]c(/C=C2\C(=O)Nc3ccc(F)cc32)c(C)c1C(=O)NCCN1CCCC1	inactive
C/C1=C/CCC2=CC(OC2=O)C(C)(C)/C=C/C1=O (stereo unspecified)	inactive
CC(C)c1cccc(C(C)C)c1NC(=O)Nc1ccc(Sc2ccc([N+](=O)[O-])cc2)cc1	inactive
C=C1C(=O)O[C@@H]2/C=C(\CO)CC/C=C(/C=O)C[C@@H](O)[C@@H]12	inactive
CC1CCCC[C@H]2C(=O)C=C[C@H](O)[C@@H]2CC(=O)O1 (stereo partly specified)	inactive
CCC(CC)Nc1nc(C)c(-c2ccc(OC(F)(F)F)cc2OC)nc1OC	inactive
CCOC(=O)c1cnn(-c2ccccc2)c1NC(=O)c1cc2nc(-c3ccco3)cc(C(F)(F)Cl)n2n1	inactive
CC(O)C(C)n1ncn(-c2ccc(N3CCN(c4ccc(OCC5COC(Cn6cncn6)(c6ccc(Cl)cc6Cl)O5)cc4)CC3)cc2)c1=O (stereo unspecified)	inactive
CN(C)[C@@H]1CCc2[nH]c3ccc(NC(=O)c4ccc(F)cc4)cc3c2C1	inactive
C[C@@H](NC(=O)C(=O)c1c[nH]c2ccc([N+](=O)[O-])cc12)c1ccccc1	inactive
Clc1ncoc1-c1c[nH]c2ccccc12	inactive
